# Screening data deposited in PubChem by National Center for Advancing Translational Sciences (NCATS).
# Coupling enz – coupling enzyme interference in Giardia aldolase counter-screen. activity change, negative = inhibition, % at 58.2 µM, hits read low. coupling enzyme system counterscreen, AmpLite Red fluorescence. AID 2472. 0.67% of 290,000 active; in the data active = activity change below about -30%
#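 Counterscreen of the coupled detection system alone, without aldolase: glyceraldehyde-3-phosphate coupling enzymes plus AmpLite Red readout. Compounds at 57.5 uM final, 10 min RT preincubation, 20 min RT reaction, fluorescence 525/598 nm.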
# Sfp inh – inhibitors of Bacillus subtilis Sfp phosphopantetheinyl transferase; Biochemical Sfp PPTase activity, qHTS; 3.5% of 310,000 active; Potency, µM, for inactives: largest response in the series, negative = inhibition, most hits filed as inhibitors;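 also: the enzyme is Sfp with the accession as filed and its product quenches rhodamine fluorescence; potency is read from the fitted curve at half-maximal effect; 0% = enzyme reaction without inhibitor and -100% = no enzyme wells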
#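 Sfp 15 nM + cpd, 15 min RT; start w/ rhodamine-CoA 5 uM, BHQ-2-YbbR 12.5 uM (final); 50 mM Hepes pH 7.6, 10 mM MgCl2, 0.01% NP-40, 0.01% BSA; read 525/598 nm at 0 and 30 min.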
# Tau ThT inhib – inhibitors of human tau fibril formation, thioflavin T binding | recombinant tau K18 P301L, heparin-induced fibrillization, ThT fluorescence | AID 1460 | 2.1% of 270,000 active | Potency, µM (doses to about 57.4 µM), for the others: at the top dose activity, negative = inhibition, most hits filed as inhibitors | P10636; also: potency is read from the fitted curve at half-maximal effect; nearly all actives have a fitted effect of over 55% in size
# Target sequence (P10636 561-689 P618L limits assumed): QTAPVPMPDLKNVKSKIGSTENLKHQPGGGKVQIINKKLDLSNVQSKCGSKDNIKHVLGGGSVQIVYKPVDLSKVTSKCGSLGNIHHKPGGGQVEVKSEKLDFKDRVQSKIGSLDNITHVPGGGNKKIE
#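 Tau K18 P301L fragment (15 uM unlabeled plus 0.24 uM Alexa 594-labeled) in 100 mM sodium acetate pH 7 with compound, fibrillization induced by 20 uM heparin for 6 hr at 37 C. Thioflavin T (30 uM) added, fluorescence read after 1 hr (ex 450, em 510 nm).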
# Tau fluor cs – counter-screen for tau fibril formation inhibitors. tau K18 P301L Alexa594 fluorescence, heparin fibrillization. Potency, µM (highest dose often 57.7 µM), for inactives: at the top dose activity change, negative = decrease. 0.93% of 280,000 active; also: potency is read from the fitted curve at half-maximal effect; nearly all actives have a fitted effect of over 55% in size
#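 Human tau K18 P301L (15 uM unlabeled, 0.24 uM Alexa 594-labeled) in 100 mM sodium acetate pH 7 with 20 uM heparin, 6 hr at 37 C. ThT 30 uM added, 1 hr ambient; Alexa 594 FP and total fluorescence read at 555/632 nm.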
# KDM4E inh – blocks human JMJD2E demethylase activity. Potency, µM (top dose mostly 57.1 µM), for inactives: top-dose activity change, negative = inhibition, most hits filed as inhibitors. JMJD2E catalytic domain, FDH-coupled NADH fluorescence (FDH is formaldehyde dehydrogenase). AID 2147. 1.6% of 230,000 active. B2RXH2; active = well fitted inhibition curve with a large enough effect, not every such curve was filed as active; inconclusive = small, poorly fitted or top-dose-only effect, or another doubt; inactive = no such curve, though single readings can be large or run the other way;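 also: potency is read from the fitted curve at half-maximal effect; 0% = wells with enzyme and -100% = buffer wells without enzyme; nearly all actives have a fitted effect of over 50% in size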
# Target sequence (B2RXH2 1-337 limits assumed): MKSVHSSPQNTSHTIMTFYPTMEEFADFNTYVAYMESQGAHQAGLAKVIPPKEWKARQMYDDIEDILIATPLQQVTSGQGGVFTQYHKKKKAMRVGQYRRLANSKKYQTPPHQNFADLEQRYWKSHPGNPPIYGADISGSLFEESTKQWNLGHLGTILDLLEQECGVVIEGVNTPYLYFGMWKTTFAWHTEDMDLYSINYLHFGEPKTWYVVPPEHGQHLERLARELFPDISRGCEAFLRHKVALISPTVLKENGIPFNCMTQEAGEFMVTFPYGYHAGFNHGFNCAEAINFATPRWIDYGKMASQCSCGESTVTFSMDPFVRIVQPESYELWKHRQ
# Tau FP inhib – blocks human tau fibril formation measured by polarization | Potency, µM (highest dose often 57.7 µM), for inactives: at the top dose activity, negative = inhibition, usual class: inhibitors | K18 P301L tau heparin fibrillization, Alexa594 FP, 6 h | P10636 | 0.39% of 280,000 active; also: potency is read from the fitted curve at half-maximal effect; nearly all actives have a fitted effect of over 55% in size
#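 Quantitative HTS format: compounds meet 15 uM recombinant K18 P301L tau and Alexa 594-tau tracer in 100 mM sodium acetate pH 7; 20 uM heparin triggers fibrillization at 37 C over 6 hr; FP gives the signal.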
# * marks the source's active call; other numbers are inactive results; ? = inconclusive; · = no result given; [ ] = remark or other dose. Most compounds without a hit are left out; they make up all but 5.3% or so of the library. Unless noted, calls follow the shape of the dose curve; as a rule, active = well fitted curve in the direction sought with a large enough effect; inconclusive = small, poorly fitted or top-dose-only effect, or another doubt; inactive = no such curve, though single readings can be large; an effect the other way counts as inactive or inconclusive. Unless noted, % is scaled to controls: 0 for no effect and ±100 for the full control effect.
SMILES,Coupling enz,Sfp inh,Tau ThT inhib,Tau fluor cs,KDM4E inh,Tau FP inhib
Oc1ccc(/C=N/Nc2cc(N3CCCC3)nc(N3CCCC3)n2)cc1O,-36.8*,-15.7%,25.1µM*,15.8µM*[quencher],14.1µM*,-13.2%
O=C1CC(c2ccco2)CC2=C1C1c3ccccc3C(=O)N1c1ccccc1N2 (stereo not given),1.9,20µM*,-13.8%,?,-6.3%,-10.0%
O=C1C=CC(=O)N1CCCCCCN1C(=O)C=CC1=O,5.7,3.55µM*,?,-21.0%,2.2%,25.1µM*
CNC(=O)COC(=O)/C=C/c1cn(-c2ccccc2)nc1-c1ccc(C)o1,0.7,50.1µM*,-20.3%,?,?,?
CC(=O)OC[C@@H]1O[C@H](C/C=N\OC[C@@H](O)COCc2ccco2)C=C[C@@H]1OC(C)=O,4.9,14.1%,-4.5%[11.5 µM],-5.2%[11.6 µM],·,-0.3%[11.6 µM]
Cc1ccc2c(c1)-c1c(cnc3cc(-c4ccc(F)cc4)nn13)CO2,·,·,4.3%,-8.0%,·,-11.5%
O=C1c2ccccc2C(=O)C12OC2c1cccc2ccccc12 (stereo not given),-58.0*,28.2µM*,2.51µM*,-13.1%,?,4.47µM*
CN1CCN(C(=S)NC(=O)c2cccc([N+](=O)[O-])c2)CC1,0.6,31.6µM*,·,·,·,·
CCn1c2ccccc2c2cc(C3C(C#N)=C(N)Oc4n[nH]c(COC)c43)ccc21 (stereo not given),-8.4,-5.4%,15.8µM*,?,10µM*,-16.9%
C[C@H]([C@@H](N)C(=O)N[C@@H](C(=O)O)[C@@H]1O[C@H](n2ccc(=O)[nH]c2=O)[C@@H](O)[C@H]1O)[C@@H](O)c1ccc(O)cn1,-17.0,56.2µM*,6.9%,1.8%,9.2%,8.5%
CCOC(=O)C1=C(N)N2C(=O)CSC2=C(C(=O)OC)C1,1.4,56.2µM*,-12.1%,2.0%,?,-1.4%
COc1cc(NC(=O)CN2C(=O)C(c3ccc(C)cc3)=NC23CCCCC3)cc(OC)c1,·,·,-2.3%,?,·,-20.5%
Cc1cnc(CNc2cc(-c3ccoc3)ncn2)cn1,-10.0,28.2µM*,?,-28.2%,?,?
COc1cc(NC(=O)Nc2ccc3c(c2)OCO3)cc(OC)c1OC,4.0,7.1%,-5.0%,-17.5%,3.7%,4.0%
CCC(C)C(NC(=O)OC(C)(C)C)C(=O)NC1COC2CC(n3ccc(=O)[nH]c3=O)OC12 (stereo not given),2.4,9.8%,·,·,·,·
O=[N+]([O-])c1cccc(S(=O)(=O)NCCNS(=O)(=O)c2cccc([N+](=O)[O-])c2)c1,·,10.2%,·,·,·,·
Cc1nc(NC(=O)c2ccccc2)sc1-c1csc(Nc2cccc(F)c2)n1,4.4,0.7%,7.94µM*,11.2µM*[quencher],?,?
COc1ccc(-c2nc3n(n2)C(c2ccccc2OC)C(C(=O)Nc2cccnc2)=C(C)N3)cc1 (stereo not given),·,·,-10.8%,-24.2%,·,9.0%
Cc1ccc(F)c(C2C3C=CCC(c4ccccc4)C3C(=O)N2Cc2ccccc2)c1 (stereo not given),-2.2,-5.7%,·,·,·,·
COc1ccc(-c2[nH]c(-c3ccccc3)nc2SCC(=O)Nc2ccc3c(c2)OCCO3)cc1,·,·,?,8.91µM*[quencher],·,?
CSc1ccc(/C=C/C(=O)c2ccc(O)cc2)cc1,10.9,79.4µM*,?,?,-0.3%,-14.1%
CN(C)c1ccc(NC(=O)CN2C(=O)c3ccccc3C2=O)cc1,3.8,-0.8%,·,·,·,·
CCOc1ccc(C(=O)/C=C/Nc2ccc(S(=O)(=O)Nc3onc(C)c3C)cc2)cc1,-2.6,?,3.6%,6.4%,0.7%,5.8%
C[C@H]1C=C2C=C[C@H](C)[C@H](CC[C@@H]3C[C@@H](O)CC(=O)O3)[C@H]2[C@@H](OC(=O)[C@@H](C)CCO)C1,-2.4,-19.4%,-8.9%,2.3%,-5.4%,3.3%
Cc1cccc(NC(=O)CCS(=O)(=O)c2cccc3nsnc23)c1C,-1.2,?,20µM*,-22.2%,1.4%,?
SMILES,Coupling enz,Sfp inh,Tau ThT inhib,Tau fluor cs,KDM4E inh,Tau FP inhib
COC(=O)c1ccccc1NC(=O)CSc1cc(-c2ccccc2)nc(C)n1,·,·,-16.8%,-12.7%,·,-8.1%
COc1cccc(Nc2ncc3nc(C)c(=O)n(C4CC4)c3n2)c1,0.2,26.9%,·,·,·,·
O=[N+]([O-])c1ccc(Nc2ccc(Cl)cc2)nc1,3.4,16.1%,-6.5%,-6.4%,3.8%,-2.7%
COc1ccccc1NC1=C(NC(C)=O)C(=O)c2ccccc2C1=O,-55.6*,-96.9%,20µM*,-29.0%,25.1µM*,?
C[C@H]1C(c2ccccc2)=NN(c2ccccc2)[C@@H]1CO,0.1,-4.5%,?,?,·,?
O=C(c1ccco1)[C@@H]1[C@@H]2C(=O)N(c3ccc(Br)cc3)C(=O)[C@@H]2C2c3ccccc3C=CN21 (stereo not given in full),-39.8*,-26.0%,20µM*,-29.2%,-4.6%,-17.9%
O=C(Cn1cncn1)N/N=C/c1cc([N+](=O)[O-])ccc1O,-0.1,25.5%,-15.8%,-10.6%,25.1µM*,-16.7%
CCN(C(=O)CSc1nnc(Cn2nnc3ccccc32)o1)c1nc(C)cs1,0.7,20µM*,-7.2%,4.6%,-7.0%,5.9%
O=C(/C=C/c1cccs1)c1ccc(N2CCOCC2)cc1,-0.2,-4.2%,15.8µM*,-22.2%,-10.5%,-5.0%
CC(=O)NCCCS(=O)(=O)O,·,17.3%,·,·,·,·
COc1ccccc1NC(=S)N(Cc1ccco1)Cc1cc2ccc(C)c(C)c2[nH]c1=O,0.2,50.1µM*,-3.2%,-7.1%,-16.5%,?
O=C(N/N=C/c1ccccc1Cl)c1nc2ccc([N+](=O)[O-])cc2c(=O)[nH]1,-1.2,24.4%,10µM*,?,8.1%,0.7%
CC(=Nc1ccc(O)cc1)c1sc2ccccc2c1O,0.8,-16.3%,4.47µM*,?,?,13.3%
C=CCN1C=C2C(=O)C(C)(OC(=O)c3ccco3)C(=O)C(C=C)=C2C=C1C1CC1 (stereo not given),-20.2,-0.5%,-15.4%[11.5 µM],-17.3%[11.6 µM],-27.6%[11.4 µM],0.5%[11.6 µM]
COc1ccc(C2=C(Nc3ccc(Br)c(C)c3)c3ccccc3C2=O)cc1,·,·,?,3.98µM*[quencher],·,5.5%
COc1ccccc1CNC(=O)c1cc2cc3ccc(Cl)cc3nc2o1,·,·,5.4%,-3.3%,·,?
O=C(Cn1nc(-c2ccco2)ccc1=O)Nc1ccc(Br)cc1,1.2,50.1µM*,·,·,·,·
COc1cc([N+](=O)[O-])ccc1NC(=S)N1CCOCC1,-14.2,-5.3%,·,·,·,·
COc1ccc2c(c1)-c1nc(/N=C/c3c(O)ccc4ccccc34)sc1CC2,-38.3*,-26.3%,22.4µM*,?,?,?
Cc1c(Cl)cccc1NS(=O)(=O)c1ccc2c(c1)C1C=CCC1C(c1ccc(C(=O)O)cc1)N2 (stereo not given),-0.3,?,25.1µM*,?,-27.1%,?
Cc1c(CC(C)(C)C(=O)O)n(Cc2ccc(Cl)cc2)c2ccc(F)cc12,14.1,-6.6%,?,-19.2%,?,-0.9%
